# Results: paper PMC5540273 (PLoS ONE, 2017)
# Assays:
# Conditions in all cases: concentration: 1 μM,replicates: in singlicate; n = 1
# MLK1 = tested on: T1, MLK1
# T1 construct: gene MAP3K9
# MLK2 = tested on: MLK2
# MLK3 = tested on: MLK3
# MRCKA = tested on: MRCKA
# MRCKB = tested on: T2, MRCKB
# T2 construct: gene CDC42BPB
# MST1R = tested on: MST1R
# MST1 = tested on: T3, MST1
# T3 construct: gene STK4
# MST2 = tested on: T4, MST2
# T4 construct: gene STK3
# MST3 = tested on: T5, MST3
# T5 construct: gene STK24
# MST4 = tested on: MST4
# MTOR = tested on: MTOR
# MUSK = tested on: MUSK
# MYLK2 = tested on: MYLK2
# MYLK4 = tested on: MYLK4
# MYLK = tested on: MYLK
# MYO3A = tested on: MYO3A
# MYO3B = tested on: MYO3B
# NDR1 = tested on: T6, NDR1
# T6 construct: gene STK38
# NDR2 = tested on: NDR2
# NEK10 = tested on: NEK10
# 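Also: KINOMEscan kinase panel screen.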
Compound,%Inh (MLK1),%Inh (MLK2),%Inh (MLK3),%Inh (MRCKA),%Inh (MRCKB),%Inh (MST1R),%Inh (MST1),%Inh (MST2),%Inh (MST3),%Inh (MST4),%Inh (MTOR),%Inh (MUSK),%Inh (MYLK2),%Inh (MYLK4),%Inh (MYLK),%Inh (MYO3A),%Inh (MYO3B),%Inh (NDR1),%Inh (NDR2),%Inh (NEK10)
CSc1nccc(-c2c(-c3ccc(F)cc3)ncn2CCCN2CCOCC2)n1.Cl [SB-217146],0%,28%,0%,0%,0%,0%,0%,0%,6%,0%,35%,0%,0%,0%,5%,21%,8%,42%,26%,14%
Cn1ccc2ncnc(Oc3ccc(NC(=O)Nc4cncc(C(F)(F)F)c4)c(Cl)c3)c21,0%,0%,0%,0%,0%,0%,0%,0%,0%,0%,7%,95%,0%,0%,0%,0%,0%,0%,0%,11%
COc1cc2c(Nc3ccc(NC(=O)c4ccccc4)cc3)ncnc2cc1OCCCN1CCOCC1 [GSK301329],0%,0%,13%,0%,0%,43%,16%,0%,0%,10%,15%,13%,0%,0%,2%,0%,0%,5%,0%,3%
Cc1ccc2c(-c3ccnc(Nc4ccc(C(F)(F)F)cc4)n3)cnn2n1 [GW819776],7%,35%,3%,0%,16%,0%,13%,39%,0%,0%,0%,7%,9%,23%,19%,0%,0%,37%,10%,31%
Cn1ccc2ncnc(Oc3ccc(NC(=O)Nc4cnn(C(C)(C)C)c4)c(Cl)c3)c21,30%,26%,0%,0%,0%,10%,12%,0%,4%,0%,0%,21%,4%,11%,0%,1%,9%,6%,8%,14%
Cc1nnc(-c2ccc3occ(-c4ccc(S(C)=O)cc4)c3n2)o1 (centres unmarked),0%,0%,0%,0%,43%,2%,0%,0%,0%,0%,0%,0%,6%,0%,0%,0%,0%,0%,0%,0%
O=C(Nc1ccc(Oc2ccc3nc(NC(=O)C4CC4)cn3n2)c(F)c1)c1cccn(-c2ccccc2)c1=O,19%,32%,10%,0%,0%,39%,0%,0%,0%,0%,21%,99.5%,0%,0%,0%,0%,0%,3%,0%,0%
Cc1cccc(-c2nc(Nc3ccncc3)c3sccc3n2)n1 [GW869641],3%,34%,19%,67%,98.5%,0%,37%,17%,5%,40%,75%,0%,4%,0%,35%,9%,21%,35%,0%,24%
OCCn1cc(-c2cnc3nnn(Cc4ccc5ncccc5c4)c3n2)cn1,0%,0%,0%,0%,0%,0%,0%,0%,0%,0%,52%,0%,0%,0%,3%,0%,0%,7%,4%,0%
Nc1nccc(-c2ccc3c(N)n[nH]c3c2)n1 [GSK1034945],0%,0%,0%,11%,5%,27%,3%,0%,0%,0%,0%,9%,85%,83%,21%,8%,0%,0%,0%,0%
COc1ccc(Nc2nccc(N3CCC(NC(=O)c4cccc(C#N)c4)C3)n2)cc1 (centres unmarked) [GSK1379730],1%,0%,22%,0%,0%,29%,19%,0%,0%,0%,10%,5%,0%,0%,0%,0%,0%,0%,0%,28%
CS(=O)(=O)Nc1ccc(-c2ccnc3[nH]ccc23)cc1 [GSK993273],4%,33%,10%,12%,9%,34%,11%,5%,20%,11%,9%,24%,27%,95.5%,43%,0%,0%,20%,6%,71%
Cn1ccc2ncnc(Oc3ccc(NC(=O)Nc4cccc(C(F)(F)F)c4)c(Cl)c3)c21,53%,12%,2%,3%,21%,33%,16%,24%,18%,0%,33%,94.6%,21%,5%,3%,0%,22%,17%,0%,0%
Cn1ccc2ncnc(Oc3ccc(NC(=O)Nc4ccnc(C(F)(F)F)c4)c(Cl)c3)c21,8%,0%,0%,0%,0%,32%,83%,0%,9%,0%,25%,42%,0%,0%,0%,0%,0%,0%,2%,0%
CC(C)c1nc(-c2cccc(NS(=O)(=O)c3ccccc3)c2)c(-c2ccnc(Nc3ccc4c(c3)CN(C)CC4)n2)s1 [GSK1649598],18%,0%,22%,7%,0%,41%,67%,26%,82%,82%,0%,15%,0%,13%,13%,48%,0%,31%,0%,0%
FC(F)(F)c1cc(Br)cc(Nc2nccc(-c3cnn4ncccc34)n2)c1 [GW810578],0%,17%,11%,0%,0%,0%,5%,0%,0%,17%,0%,18%,1%,29%,8%,9%,8%,19%,13%,40%
CN1CCN(CCNc2nc3cc(Oc4ccc(NC(=O)Nc5cc(C(F)(F)F)ccc5F)cc4)ccc3[nH]2)CC1.Cl.Cl [GW768504],0%,40%,0%,0%,4%,0%,16%,0%,0%,0%,0%,97.3%,6%,0%,0%,0%,20%,51%,7%,0%
Cc1cccc2c(-c3ccncc3)c(-c3ccc(F)cc3)nn12.Cl [GW461487],0%,0%,0%,0%,4%,44%,90.4%,46%,16%,0%,0%,7%,2%,0%,14%,8%,0%,25%,0%,14%
COc1cccc(OC)c1C(=O)Nc1cccc(-c2nn3ccccc3c2-c2ccnc(Nc3cccc(F)c3)n2)c1 [GSK361065],4%,10%,10%,0%,3%,23%,20%,61%,7%,0%,0%,3%,0%,0%,87%,28%,13%,17%,13%,0%
CCCC(=O)Nc1n[nH]c2ncccc12 [SB-601436],0%,0%,1%,0%,0%,12%,0%,0%,0%,0%,0%,0%,0%,0%,2%,0%,12%,9%,0%,0%
O=C1NCCc2[nH]c(-c3ccncc3)cc21,0%,0%,13%,0%,0%,51%,3%,20%,23%,0%,0%,34%,20%,5%,33%,7%,,20%,0%,14%
